Source: PubChem BioAssay (several laboratories)
Compounds with a hit are over-represented: about 3.2% of the library has one in this group of screens.
FBA Mtb inh – Mtb FBA enzyme inhibitors, primary screen, biochemical, fluorescence, strain H37Rv; Fructose-bisphosphate aldolase (Mycobacterium tuberculosis (strain ATCC 25618 / H37Rv)), …; purified M. tuberculosis FBA, fluorescence read-out; inhibition, % at 1 µM; 360,000 tested, 2.3% active; AID 588726, 2011; in the data active = inhibition above about 27%
GDH-TPI inh – GDH-TPI coupling enzyme inhibitors, primary screen, artefact control for M. tuberculosis FBA inhibitor project, biochemical, absorbance, full deck. GDH-TPI coupled enzyme counterscreen, NADH absorbance. inhibition, % at 4.8 µM. 360,000 tested, 1.2% active. AID 588335, 2011; in the data active = inhibition above about 30%
Yp Topo-I inh – Yersinia pestis topoisomerase I inhibitors, primary screen, biochemical, cleavage product accumulation, plate reader, single point | DNA topoisomerase I (Yersinia pestis CO92) | Y. pestis Topo-I cleavage product accumulation | activity, % at 10 µM | 360,000 tested, 0.064% active; in the data active = activity above about 50%, passing the limit was not always enough
TcdB GH inh – TcdB glycohydrolase inhibitors, primary screen, biochemical, single point, plate reader. Toxin B (Clostridioides difficile), P18177. TcdB glycohydrolase enzymatic assay. inhibition, % at 9.99 µM. 350,000 tested, 0.24% active. AID 652162, 2013; in the data active = inhibition above about 10%
PrPC surface inh – inhibitors of human cell surface prion protein PrPC, primary screen, cell-based, TR-FRET | Major prion protein (Homo sapiens), P04156 | 370,000 tested, 0.43% active | AID 720596, 2013 | TR-FRET read-out | inhibition, % at 13.8 µM; in the data active = inhibition above about 24%
Large screens that a line does not name were inactive.

CN(C)CC(=O)N[C@H]1C=C[C@@H](CC(=O)NCc2ccccc2F)O[C@@H]1CO	none (no result: FBA Mtb inh, GDH-TPI inh, Yp Topo-I inh, PrPC surface inh)
COc1cccc(/C=C(\C#N)c2nc3ccccc3[nH]2)c1OCC(=O)O	GDH-TPI inh 35.0
Cc1noc(C)c1NC(=O)Nc1ccc2c(c1)C(=O)N([C@H](C)CO)C[C@@H](C)[C@H](CN(C)S(=O)(=O)c1ccc(F)cc1)OCCCC[C@H](C)O2	none (no result: FBA Mtb inh, GDH-TPI inh, Yp Topo-I inh, PrPC surface inh)
CO[C@@H]1CN(C)C(=O)c2cc(NS(=O)(=O)CC(F)(F)F)ccc2OC[C@H](C)N(C(=O)NC(C)C)C[C@H]1C	none (no result: FBA Mtb inh, GDH-TPI inh, Yp Topo-I inh, PrPC surface inh)
Cc1ccn2c(Cc3ccccc3)c(-c3ccc(F)cc3)nc2c1	TcdB GH inh 10
Cc1ccc(S(=O)(=O)N[C@@H]2CC[C@@H](CCNC(=O)Nc3ccc(Cl)cc3)O[C@@H]2CO)cc1	none (no result: FBA Mtb inh, GDH-TPI inh, Yp Topo-I inh, PrPC surface inh)
CC(=O)c1ccc(-c2ccc(C(=O)NCC3CCCO3)o2)cc1 (stereo unspecified)	FBA Mtb inh active
COc1ccc(-n2c(SCC(N)=O)nc3sc4c(c3c2=O)CCN(C)C4)cc1	FBA Mtb inh 35, GDH-TPI inh 35 (no result: TcdB GH inh)
COc1cc(/C(C)=N/NC(=O)CSc2nnc(C)s2)ccc1O	TcdB GH inh 11
CCOC(=O)C1CCN(C(=O)c2sccc2Cl)CC1	FBA Mtb inh active
NC(=S)N/N=C1\CC(c2ccc3c(c2)OCCO3)Oc2ccc(F)cc21 (stereo unspecified)	GDH-TPI inh 40
NC(=S)N/N=C1\CC(c2ccc3c(c2)OCCCO3)Oc2ccc(F)cc21 (stereo unspecified)	GDH-TPI inh 45
COc1ccc(/C(C#N)=C/c2ccccn2)cc1	GDH-TPI inh 31.9
Cc1c(Cl)cccc1NC(=O)CSc1sc2c(O)cc(=O)[nH]c2c1C#N	none
CO[C@H](CN(C)Cc1nccs1)[C@H](C)CN([C@@H](C)CO)S(=O)(=O)c1ccc(F)cc1	none (no result: FBA Mtb inh, GDH-TPI inh, Yp Topo-I inh, PrPC surface inh)
C[C@@H]1CN([C@@H](C)CO)C(=O)c2cccc(NC(=O)c3nc4ccccc4s3)c2O[C@@H]1CN(C)S(C)(=O)=O	none (no result: FBA Mtb inh, GDH-TPI inh, Yp Topo-I inh, PrPC surface inh)
Nn1c(SCc2ccc(F)cc2)nnc1-c1ccccn1	none
COc1ccc(-c2ccc(C#N)c(SCC(=O)NCc3ccco3)n2)cc1OC	FBA Mtb inh active, GDH-TPI inh 46
Nc1ncn([C@@H]2O[C@H](CO)[C@@H](O)[C@H]2O)c(=O)n1	PrPC surface inh 41.6
O=C(/C=C/c1ccco1)Nc1ccc2c(c1)OCO2	GDH-TPI inh 32.9
COc1ccc(CCNC(=O)Nc2ccc3c(c2)c(=O)n(C)n3CC=C(C)C)cc1OC	FBA Mtb inh 147.7
CC(=O)c1cccc(Nc2c3c(nc4ccccc24)CCC3)c1	none
O=C(CCC1CCCC1)N1CCN(C(=O)c2ccco2)CC1	FBA Mtb inh 135 (no result: TcdB GH inh)
CC(C)OC(=O)/C(=C\C=C\c1ccccc1)NC(=O)c1ccccc1	GDH-TPI inh 46 (no result: TcdB GH inh)
CCNC(=O)C[C@@H]1CC[C@H](NS(=O)(=O)c2ccc(C)cc2)[C@@H](CO)O1	none (no result: FBA Mtb inh, GDH-TPI inh, Yp Topo-I inh, PrPC surface inh)
Cc1ccc(S(=O)(=O)Nc2ccc3c(c2)CC(=O)N([C@H](C)CO)C[C@H](C)[C@H](CN(C)C(=O)Nc2ccccc2)O3)cc1	none (no result: FBA Mtb inh, GDH-TPI inh, Yp Topo-I inh, PrPC surface inh)
Cc1ccc(-n2nc3c(c2NC(=O)/C=C\c2ccc4c(c2)OCO4)CSC3)c(C)c1	none
CN1c2ccc(-c3ccc(C#N)cc3)cc2[C@H]2[C@H](CCN2C(=O)C2CCCCC2)[C@@H]1CO	none (no result: FBA Mtb inh, GDH-TPI inh, Yp Topo-I inh, PrPC surface inh)
Cc1ccc(-c2ccc(/C=N/NC(N)=S)o2)cc1	none
O=C(CNC(=O)c1ccco1)N=Nc1c(O)n(CCc2ccccc2)c2ccccc12	none
O=C(OCc1ccccc1)N1CCC2CC1c1cc(Cl)ccc12 (stereo unspecified)	none
O=C(O)c1ccccc1N/N=C/C1=C(N2CCOCC2)C(=C\c2ccccc2)/CC1	none
CCOC(=O)c1c(NC(=O)COc2ccccc2OCC)sc2c1CC(C)(C)NC2(C)C	none (no result: TcdB GH inh, PrPC surface inh)
O=C(N/N=C/c1cccnc1)c1cc2c(ccc3ccccc32)o1	GDH-TPI inh 32 (no result: TcdB GH inh)
C[C@H](CO)N1C[C@H](C)[C@@H](CN(C)C(=O)C2CCC2)Oc2ncc(C#CCc3ccccc3)cc2C1=O	none (no result: FBA Mtb inh, GDH-TPI inh, Yp Topo-I inh, PrPC surface inh)
COc1cccc(/C=C2\SC(=O)N(CCC(=O)N3CCCCC3CCO)C2=O)c1 (stereo unspecified)	GDH-TPI inh 31
COc1ccc(NC(=O)Nc2ccc3c(c2)C(=O)N([C@@H](C)CO)C[C@@H](C)[C@H](CN(C)S(=O)(=O)c2ccc(Cl)cc2)OCCCC[C@@H](C)O3)cc1	none (no result: FBA Mtb inh, GDH-TPI inh, Yp Topo-I inh, PrPC surface inh)
